In PubChem BioAssay (NCI):
Compounds without any hit were thinned out: in the full panel of roughly 79,000, 15% have a hit. A number with no mark means an inactive call. Calls of active or inactive are those of the source. Rule as the data show it: active = growth inhibition above about 70%; inactive = the rest.

How the values were obtained:
[1] = NCI Yeast Anticancer Drug Screen. Data for the rad50 strain (AID 155);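 also: 0% = growth of vehicle-only cultures of the same strain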; conditions: S. cerevisiae rad50 strain growth inhibition; at 50.0 µM; hits give high values
Outline: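 Compounds were tested on a yeast strain with an engineered DNA damage repair alteration; the reported value is growth inhibition normalised to vehicle treatment.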

[2] = NCI Yeast Anticancer Drug Screen. Data for the mec2-1 strain (AID 157); conditions: S. cerevisiae mec2-1 strain, at 50.0 µM, hits give high values
Outline: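 Compounds were applied to mec2-1 yeast cells. Their growth was then compared with that of vehicle-treated cultures to give growth inhibition.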

[3] = NCI Yeast Anticancer Drug Screen. Data for the sgs1 mgt1 strain (AID 161);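 also: 0% = growth of cultures given vehicle only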; conditions: S. cerevisiae sgs1 mgt1 strain, at 50.0 µM, hits give high values
Outline: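 Growth of a repair-deficient yeast mutant was monitored after compound treatment and expressed as inhibition relative to vehicle-treated cultures.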

[4] = NCI Yeast Anticancer Drug Screen. Data for the cln2 rad14 strain (AID 165);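 also: 0% = growth equal to vehicle treated cultures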; conditions: S. cerevisiae cln2 rad14 strain, at 50.0 µM, hits give high values
Outline: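 Strain: cln2 rad14 yeast, altered in cell cycle control and DNA damage repair. Read-out: growth inhibition vs vehicle.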

[5] = NCI Yeast Anticancer Drug Screen. Data for the bub3 strain (AID 167); conditions: S. cerevisiae bub3 mutant strain, at 50.0 µM, hits give high values
Outline: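 Growth of a checkpoint-deficient yeast mutant is measured after compound exposure. Values represent inhibition relative to vehicle.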

[6] = NCI Yeast Anticancer Drug Screen. Data for the mlh1 rad18 strain (AID 175); conditions: S. cerevisiae mlh1 rad18 strain growth inhibition; at 50.0 µM; hits give high values
Outline: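 A repair-deficient yeast strain is exposed to test compound, and growth is scored relative to vehicle-treated controls.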

| Compound | growth inhibition [1] | growth inhibition [2] | growth inhibition [3] | growth inhibition [4] | growth inhibition [5] | growth inhibition [6] |
| --- | --- | --- | --- | --- | --- | --- |
| CC1=C(C)C(=O)O[C@@H]([C@](C)(O)[C@]2(O)CC[C@@]3(O)[C@@H]4C[C@H]5O[C@]56[C@@H](O)C=CC(=O)[C@]6(C)[C@H]4CC[C@]23C)C1 | 14.9% | 24.9% | 10.7% | 13.4% | 20.1% | 12.8% |
| [CH3][Sb]1([Br])[CH2]CC[CH2]1 | 6.8% | 15.2% | 5.85% | -1.6% | -11.8% | 3.05% |
| NC(=O)C[N+](=O)[O-] | -16.9% | 17% | -11.4% | 11% | -2.35% | -2.2% |
| COC1C(OC(=O)/C=C/C=C/C=C/C=C\C(=O)O)CCC2(CO2)C1C1(C)OC1CC=C(C)C (configuration not stated) | 9.95% | -1% | -19.3% | 0.95% | -8.7% | 24.1% |
| [CH3][Sn]1([CH3])[O]C(=O)C(=O)[O]1 | 12.2% | 19.4% | 2.4% | -26.8% | -9.6% | 7.8% |
| Cc1cc(S(=O)(=O)F)ccc1NC(=O)/C=C/c1ccc([N+](=O)[O-])cc1 | 8.95% | 4% | 0.75% | 0.55% | 21.4% | -8.15% |
| CNC(=O)Oc1cc(C)cc(C(C)C)c1 | 14.3% | 0.05% | 1.6% | 9.15% | 1.3% | 6% |
| CO/C(=N/N1CC1C(F)(F)F)c1ccncc1 (configuration not stated) | -34.8% | 19.2% | -51.9% | 11.8% | 1.65% | 8% |
| N#Cc1cccnc1 | 4.75% | -4.15% | 4.1% | 5.6% | 9.05% | 2.75% |
| CC1CN=C(NCc2ccccc2)S1 (configuration not stated) | -33.2% | 16.6% | -33.5% | 21.9% | -1.05% | -6.6% |
| Cc1cc(NC(=O)Oc2ccc([N+](=O)[O-])cc2)ccc1S(=O)(=O)F | 1.85% | 39.4% | 14.2% | 4% | 28.6% | 35% |
| CNC(=O)O/N=C(\SC)C(=O)N(C)C | -39.9% | -27.2% | -5.05% | -31.2% | -3.1% | -1.05% |
| CN(N=O)C(=O)ON1C(=O)CCC1=O | 9.65% | 7.55% | 11.3% | 12.4% | 18.8% | 8.75% |
| Nc1cc(S(=O)(=O)O)cc2cc(S(=O)(=O)O)c(N=Nc3ccc([As]=O)cc3)c(O)c12 (configuration not stated) | -11.1% | 15.3% | -9.3% | -4.55% | 6.05% | -5.3% |
| C=CCOC(=O)Cc1ccccc1 | 20.5% | -5.35% | 4.9% | -31.9% | -39.2% | -3.9% |
| CCC1(O)CC(OC2CC(N(C)C)C(OC3CC(O)C(OC4CCC(=O)C(C)O4)C(C)O3)C(C)O2)c2c(cc3c(c2O)C(=O)c2c(O)ccc(O)c2C3=O)C1C(=O)OC (configuration not stated) | 88.8% (active) | 90.9% (active) | 90.5% (active) | 88.4% (active) | 90% (active) | 89% (active) |
| CCCc1ccc(CCN)cc1 | -8.55% | -9% | -15.1% | -9.45% | -2.3% | -23.2% |
| CCN1C(=O)CC(=O)N(CC)C1=S | 24.4% | -12.4% | -8.55% | 12.2% | 8.45% | 21.2% |
| CCOP(=O)(OCC)O/N=C(/CC)c1ccccc1 | 5.35% | -8.75% | 11.4% | -13.4% | -1.55% | -12.1% |

| Compound | growth inhibition [1] | growth inhibition [2] | growth inhibition [3] | growth inhibition [4] | growth inhibition [5] | growth inhibition [6] |
| --- | --- | --- | --- | --- | --- | --- |
| O=C(C(F)(F)Cl)C(F)(F)Cl | 13.8% | -14.9% | 6.85% | 15.6% | -15.2% | 24.3% |
| CCC12C=CCN3CCC4(C(=C(C(=O)OC)C1)Nc1ccccc14)[C@H]32 (some centres not stated) | 6.7% | 6% | 6% | -8% | 7.25% | 0.8% |
| [CH3][Sn]([CH3])([Br])[CH2]CCBr | 84.2% (active) | 88.1% (active) | 89.2% (active) | 48.5% | 95% (active) | 96.5% (active) |
| CN(C)C(=S)Oc1c(S(=O)(=O)F)ccc(Cl)c1Cl | 96.3% (active) | 88% (active) | 98% (active) | 76.5% (active) | 95.2% (active) | 98.3% (active) |
| O=C1NC(=O)C(C(=O)C(=O)Nc2cccc(C(F)(F)F)c2)C(=O)N1 | -17.7% | 0.1% | -44.7% | -1.75% | -31% | -40.9% |
| CCOP(=O)(OCC)Oc1ccncc1 | -2.8% | -0.3% | -7.6% | -4.25% | 7.75% | 4.1% |
| CNCCc1cccs1 | -27.6% | -6.4% | 1.25% | -29.1% | 6.15% | 4.7% |
| CCCC[C@@H]1CCN2C[C@@H](O)[C@@H](O)[C@@H]2[C@H]1O | -2.4% | 5.65% | -9.45% | 11.7% | 12.2% | -12.9% |
| CCCCOP(=O)(O)OCCCC.[V] | -0.55% | -1.55% | -1.55% | -17.1% | -10.9% | 0.65% |
| Cc1ccc([NH-])cc1.Cc1ccc([NH-])cc1.[Cl][Pt+2][Cl] | -31.7% | -6.8% | 3.95% | -61.7% | 3.55% | -11.3% |
| CO[C@H](C)[C@](O)(C(=O)OCC1=CCN2CC[C@@H](O)[C@H]12)C(C)C | -11.4% | -37.6% | -8.8% | 1.25% | -23.8% | -13.6% |
| CC1(C)OCC(CO)(Nc2nc(N3CC3)nc(N3CC3)n2)CO1 | -12.6% | 2.9% | 3.3% | -38% | 5.6% | -2.8% |
| CO[C@@]12[C@H](COC(N)=O)C3=C(C(=O)C(C)=C(NCCO)C3=O)N1C[C@@H]1N[C@@H]12 | 3.75% | -27.1% | 21.1% | -0.4% | 7.35% | -7.45% |
| CC(C)CC1N=C(NN=C(CCl)CCl)SP1(=O)NCCCCCCNP1(=O)SC(NN=C(CCl)CCl)=NC1CC(C)C (configuration not stated) | 2.95% | 12.1% | 11.4% | -11.7% | 15.9% | 13.8% |
| Cc1ccc(Oc2ccc3c(c2)CN(C)CC3)cc1 | 93.8% (active) | 90.5% (active) | 96.8% (active) | 74.5% (active) | 96.6% (active) | 95.7% (active) |
| CC[C@H]1CN2CCc3cc(OC)c(OC)cc3[C@@H]2C[C@@H]1C[C@H]1NCCc2c1[nH]c1ccc(O)cc21 | -16.8% | 17.3% | -19.9% | -8.65% | -26.9% | 7.7% |
| CN(C)CC#CCN(C)C | 28.1% | 5% | -1% | -10.8% | 0.45% | 7.2% |
| CC(=O)Nc1nc2c(ncn2C2OCC(OC(C)=O)C(OC(C)=O)C2OC(C)=O)c(=O)[nH]1 (configuration not stated) (tested in a mixture with another compound) | 4.1% | -4.35% | 2.65% | -6.9% | 6.1% | 6.95% |
